SENP8 block-1 = inhibitors of human SENP8 protease; inhibition, % at 10 µM; 330,000 compounds, 1.2% hits; purified SENP8, Z-RLRGG-aminoluciferin cleavage, luminescence; Q96LD8; in the data active = inhibition above about 50%
Target sequence (Q96LD8 whole entry, looked up): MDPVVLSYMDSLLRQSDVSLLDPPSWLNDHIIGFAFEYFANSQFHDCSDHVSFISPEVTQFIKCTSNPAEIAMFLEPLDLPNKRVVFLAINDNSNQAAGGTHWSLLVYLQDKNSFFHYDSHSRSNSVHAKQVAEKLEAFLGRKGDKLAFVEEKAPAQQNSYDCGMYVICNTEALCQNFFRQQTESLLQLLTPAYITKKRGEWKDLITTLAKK
SENP7 block = SENP7 protease inhibition | Q9BQF6 | recombinant SENP7, Z-RLRGG-aminoluciferin luminescence, 40 min | inhibition, % at 5 µM | 330,000 compounds, 1.5% hits;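 active = inhibition above about 50% at the single test dose, limit read from the data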;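 also: plate controls were DMSO with enzyme for no effect and no enzyme buffer wells for full effect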
Target sequence (Q9BQF6 706-1050 limits assumed): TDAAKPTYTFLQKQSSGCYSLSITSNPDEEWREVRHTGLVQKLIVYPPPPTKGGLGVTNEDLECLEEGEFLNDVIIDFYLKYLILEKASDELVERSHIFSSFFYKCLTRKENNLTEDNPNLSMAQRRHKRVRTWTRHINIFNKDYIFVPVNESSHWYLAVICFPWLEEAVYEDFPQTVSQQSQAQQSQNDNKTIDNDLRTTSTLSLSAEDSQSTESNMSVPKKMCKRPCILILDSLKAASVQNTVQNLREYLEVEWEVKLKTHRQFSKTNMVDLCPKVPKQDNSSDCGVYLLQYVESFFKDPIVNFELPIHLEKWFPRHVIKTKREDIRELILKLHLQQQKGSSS
SENP8 block-2 = blocks human SENP8 cleavage of Nedd8 substrate | Q96LD8 | recombinant SENP8, Nedd8 substrate fluorescence | inhibition, % at 20 µM | 360,000 compounds, 0.64% hits | AID 602440; in the data active = inhibition mostly above about 40%, no sharp cut-off; inactive = mostly below about 27%
SENP6 inh = inhibitors of human SENP6 protease. Q9GZR1. 330,000 compounds, 1.8% hits. inhibition, % at 10 µM. AID 2599. Recombinant SENP6 catalytic domain, aminoluciferin luminescence;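 active = inhibition above about 50% at the single tested dose, limit read from the data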;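 also: plate controls were DMSO wells with enzyme for no effect and DMSO wells lacking enzyme for full effect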
Platelet DG rel = platelet dense granule release activity. human platelet-rich plasma, SFLLRN dense granule ATP release, luminescence. inhibition, %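 (compounds screened at 7.5 µM in platelet-rich plasma)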. 300,000 compounds, 0.22% hits. AID 1663;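 active = mean replicate score, as percent of positive control, at or above 50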
The depositor's hits bear a star; ? = inconclusive; · = no result shown. Only some compounds are listed: those with a hit (about 2.4% of all), similar ones and a draw of the others.

SMILES	SENP8 block-1	SENP7 block	SENP8 block-2	SENP6 inh	Platelet DG rel
Fc1ccccc1-c1nc2ccccc2[nH]1	63*	76*	-49	74*	4
O=C(Cc1ccccc1)c1ccccc1C(=O)N1CCCCC1	1	1	16	-15	0
Cc1ccc(NC(=O)c2nsc(Cl)c2Cl)cc1	31	62*	7	54*	4
Cn1cc(S(=O)(=O)N2CCOCC2)cc1C(=O)Nc1ccc(Cl)cc1	1	-6	10	-13	99*
CNC(=S)Nc1ccc(C(N)=O)cc1	-2	12	18	1	58*
COC/C=C/C1=CC2=CC(=O)C(C)(OC(=O)c3cnc4ccccc4n3)C(=O)C2=CN1CC(C)C (configuration not stated)	-4	-4	54*	20	1
C/C(=N\NC(=O)c1ccc(Br)cc1)C1C(=O)c2ccccc2C1=O	94*	57*	18	97*	15
Cc1ccc(C(=O)N2CCN(Cc3ccccc3)CC2)o1	-2	-6	5	-11	7
CC1=Nc2cccc3cccc(c23)N1C	-6	-1	44*	-3	10
Cc1cc(C)c(NC(=O)CSCc2c(C)noc2C)c(C)c1	6	3	8	7	·
OCCC1CN(C2CCN(c3ccccc3F)CC2)CCN1Cc1ccccc1 (configuration not stated)	-2	6	21	18	-2
CNC(=O)/C(C#N)=C/c1ccc(-c2nc3ccccc3s2)o1	-2	64*	-422	-3	?
COc1ccccc1N1C(=O)c2ccccc2NC1c1ccncc1 (configuration not stated)	-8	-3	-457	15	5
O=C(/C=C\Nc1ccc2c(c1)OCO2)c1ccc(Cl)s1	18	71*	19	13	1
Cc1cc2nc3ccc(=[N+](C)C)cc-3sc2cc1N	·	·	57*	·	7
CCn1c(=O)n(CC)c2cc(N3CCCC3)c(NC(=O)c3cc(Cl)ccc3OC)cc21	0	12	21	-18	1
O=C(CCNC(=O)c1ccccc1Cl)Nc1cccc(S(=O)(=O)N2CCCC2)c1	-18	-4	0	-12	·
CC(=O)NC(=S)Nc1sc2c(c1C(N)=O)CCC(C)C2 (configuration not stated)	22	13	18	14	-6
O=C(/C=C/c1c(F)cccc1Cl)Nc1nc2ccccc2[nH]1	-28	69*	6	-27	14
O=c1[nH][nH]c2c(N=Cc3ccccc3O)ccc(F)c12	·	·	47*	·	·
Cc1ccc(NC(=O)COC(=O)c2cc(=O)c3cc(F)ccc3o2)cc1	-1	-4	18	-9	·
OCCCCCNc1ncnc2ccccc12	-4	9	-138	-9	-6
Nc1ccc(N2CCCCCC2)cc1	23	26	·	52*	·
c1ccc2c(c1)nnn1c3ccccc3nc21	86*	96*	·	96*	15
CCOC(=O)C1(Cc2ccccc2)C(=O)Nc2ccccc21 (configuration not stated)	5	-5	15	-15	-2
SMILES	SENP8 block-1	SENP7 block	SENP8 block-2	SENP6 inh	Platelet DG rel
Cn1cc(Cl)c(C(=O)Nc2nc3ccc([N+](=O)[O-])cc3s2)n1	58*	90*	7	65*	-1
COc1cc(N/C(N)=N/c2nc(C)cc(C)n2)cc(OC)c1	-8	-8	2	-3	1
CCOc1ccccc1NC(=O)COC(=O)C(Cc1ccccc1)NC(=O)c1ccco1 (configuration not stated)	10	3	3	2	·
O=C1C(Cl)=C(N2CCN(c3ccccc3[N+](=O)[O-])CC2)C(=O)c2ccccc21	·	·	61*	·	1
Cc1ccc2c(c1)/C(=N/OC(=O)c1ccc(F)cc1)CCS2	-14	5	-63	9	-7
Cc1ccc(NC(=O)CSc2nnc(-c3ccco3)c(-c3ccco3)n2)cc1	7	15	27	-2	2
CSc1nc2c(c(-c3ccc(O)cc3)c1C#N)CCC2	-11	-3	-151	-25	63*
Cc1c(N/N=C(\C#N)C(=O)c2ccccc2)c(=O)n(-c2ccccc2)n1C	·	·	40*	·	-11
COc1ccc(S(=O)(=O)/N=C2\C=C(Nc3ccc(O)cc3)C(=O)c3ccccc32)cc1	95*	87*	90*	93*	10
Cc1cc(Br)cc2c1NC(=O)C2(c1c(C)n(C)n(-c2ccccc2)c1=O)c1c(C)n(C)n(-c2ccccc2)c1=O	-12	3	14	5	12
CC1=NN(c2ccccc2)C(=O)/C1=C\c1c(C)[nH]n(-c2ccccc2)c1=O	3	7	42*	2	-2
CCCN1C(=O)/C(=C\C=C2/C=CN(CC)c3ccccc32)SC1=S	-4	1	55*	22	5
C/C(=N/Nc1ccc(C(=O)O)cc1)c1ccc(O)c(O)c1O	-17	-1	47*	-6	-6
COC(=O)CCCn1cc(CN2CC(N3CCCC3)CS2(=O)=O)nn1 (configuration not stated)	·	·	18	·	·
NS(=O)(=O)c1ccc(CNC(=O)c2ccccc2SCC(=O)N2CCCC2)cc1	-1	-6	-6	-4	6
CC(C)c1ccc(S(=O)(=O)/N=C2/C=CC(=O)c3ccccc32)cc1	6	13	·	27	·
Cc1nc(SCc2nc3cc(Cl)c(F)cc3[nH]2)c2oc3ccccc3c2n1	-4	-1	-71	-22	·
CCc1ccc(/C(C)=N/NC(=O)CNC(=O)/C=C/c2ccco2)cc1	-1	-11	20	-23	0
Cc1cc(C)c(S(=O)(=O)/N=C2\C=C(NS(=O)(=O)c3ccccc3)C(=O)c3ccccc32)c(C)c1	20	6	73*	33	6
CN(C(=S)Nc1ccc(SC(F)F)cc1)c1ccc(O)cc1	0	18	-42	5	-3
Cc1cccc(NC(=O)/C=C/c2ccc(Cl)cc2)n1	68*	86*	-1	84*	27
COc1ccc(/C=N/Nc2nc3ccccc3s2)cc1O	·	·	-248	·	54*
CCOC(=O)/C=C(\C)Sc1cc(O)c2ccccc2c1O	·	·	48*	·	·
O=C(Nc1ccc(NC(=O)c2cccs2)cn1)c1ccccc1	38	67*	5	64*	-1
Cc1ccc(-n2nnnc2SCC(=O)N2CCc3ccccc3C2)cc1	14	10	41*	12	11
SMILES	SENP8 block-1	SENP7 block	SENP8 block-2	SENP6 inh	Platelet DG rel
c1ccc(CSc2nnc(-c3cccs3)o2)cc1	-1	-2	0	1	-1
Cc1ccc(Nc2ccc(C(F)(F)F)cc2[N+](=O)[O-])cc1	3	-7	32	-3	5
CSc1nc2ccccc2nc1N(C)S(=O)(=O)c1ccc(C)cc1	6	4	-24	16	3
CCCCn1c(N)c(N(CCOC)C(=O)c2cc(C)oc2C)c(=O)[nH]c1=O	2	1	-26	-1	0
CO/N=C(/CNC(=O)c1ccc(Cl)cc1Cl)c1ccc(Cl)cc1	-3	-7	22	-10	-3
COC(=O)c1ccc(CSc2nnc(N)s2)cc1	-9	-4	21	-35	75*
N/C(=N\OC(=O)Cc1ccccc1)c1ccccn1	-8	-12	26	-6	-3
C/C(=N\OC(=O)c1ccc(F)cc1)c1ccc(F)c(F)c1	73*	92*	23	80*	9

Screens deposited in PubChem by several laboratories.
